{
  "source": "PubChem BioAssay (Tox21)",
  "note": "Results filed as inconclusive are left out. Calls of active or inactive are those of the source. Calls follow the shape of the dose curve; as a rule, active = well fitted cell-killing curve with a large enough effect in the repeat runs; inconclusive = weak or mixed curves, or effect the other way; inactive = flat fitted curve, though single readings scatter. % is scaled to controls: 0 for no effect and ±100 for the full control effect.",
  "data": [
    {"test": "qHTS assay to identify small molecule agonists of the estrogen receptor beta (ER-beta) signaling pathway - cell viability counter screen (AID 1259380); also: nearly all actives have a fitted effect of over 30% in size", "details": "ER-beta-bla HEK293T viability, CellTiter-Glo luminescence, 16 h; series mostly up to 92.4 µM; activity change, negative = cytotoxicity: at the top concentration", "procedure,_shortened": "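Compounds dissolved in DMSO were pin-transferred onto ER-beta-UAS-bla HEK293T cells that had settled 6 hr, and exposure ran 16 hr at 37C. Following the reporter read, CellTiter-Glo luminescence after 30 min at room temperature indicated cytotoxicity.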", "values": [
      {"smiles": "CC(C)(C)NCC(O)COc1ccc(NC(=O)NC2CCCCC2)cc1", "note": "(configuration not stated)", "activity change, negative = cytotoxicity": "-0.261% [at 42.5 µM] (inactive)"},
      {"smiles": "O=C(O)c1ccc2cc(O)ccc2c1", "activity change, negative = cytotoxicity": "2.57% (inactive)"},
      {"smiles": "CC(C(=O)O)c1ccc2c(c1)Cc1cccnc1O2", "note": "(configuration not stated)", "activity change, negative = cytotoxicity": "-0.458% [at 42.5 µM] (inactive)"},
      {"smiles": "CC(O)CN", "note": "(configuration not stated)", "activity change, negative = cytotoxicity": "9.69% (inactive)"},
      {"smiles": "CCCCCC1CCC(=O)O1", "note": "(configuration not stated)", "activity change, negative = cytotoxicity": "-0.0607% (inactive)"},
      {"smiles": "OCCc1ccncc1", "activity change, negative = cytotoxicity": "2.75% (inactive)"},
      {"smiles": "CCCCOC(=O)C(C)Oc1ccc(Oc2ccc(C(F)(F)F)cn2)cc1", "note": "(configuration not stated)", "activity change, negative = cytotoxicity": "4.26% (inactive)"},
      {"smiles": "O=Cc1ccc(Cl)c([N+](=O)[O-])c1", "activity change, negative = cytotoxicity": "0.205% (inactive)"},
      {"smiles": "CCC(CC)C(=O)O", "activity change, negative = cytotoxicity": "1.33% (inactive)"},
      {"smiles": "Nc1ccc(F)cc1F", "activity change, negative = cytotoxicity": "4.82% (inactive)"},
      {"smiles": "CCOC(OCC)OCC", "activity change, negative = cytotoxicity": "9.57% (inactive)"},
      {"smiles": "CCCC1CCCC(=O)O1", "note": "(configuration not stated)", "activity change, negative = cytotoxicity": "-6.17% (inactive)"},
      {"smiles": "C=C[Si]1(C)O[Si](C)(C=C)O[Si](C)(C=C)O[Si](C)(C=C)O1", "note": "(configuration not stated)", "activity change, negative = cytotoxicity": "2.8% (inactive)"},
      {"smiles": "CCOC(C)OCC", "activity change, negative = cytotoxicity": "3.2% (inactive)"},
      {"smiles": "C=CCCC", "activity change, negative = cytotoxicity": "0.0138% (inactive)"},
      {"smiles": "O=C(c1ccco1)N1CCNCC1", "activity change, negative = cytotoxicity": "2.37% [at 42.5 µM] (inactive)"},
      {"smiles": "COC(=O)c1cc(Cl)ccc1[N+](=O)[O-]", "activity change, negative = cytotoxicity": "5.99% (inactive)"},
      {"smiles": "CC1(C)CC(=O)CC(C)(C)N1", "activity change, negative = cytotoxicity": "4.92% (inactive)"},
      {"smiles": "CCC(=O)O[C@@H]1C[C@H]2CC[C@]1(C)C2(C)C", "activity change, negative = cytotoxicity": "3.83% (inactive)"},
      {"smiles": "S=c1[nH][nH]c(=S)s1", "activity change, negative = cytotoxicity": "-5.73% (inactive)"},
      {"smiles": "CCCCCCCCCCCC(=O)OCC", "activity change, negative = cytotoxicity": "6% (inactive)"},
      {"smiles": "CCCCCCCCCCCCCCCCCCCl", "activity change, negative = cytotoxicity": "2.61% [at 8.39 µM] (inactive)"},
      {"smiles": "CCCC(=O)OCc1ccccc1", "activity change, negative = cytotoxicity": "11.3% (inactive)"},
      {"smiles": "O=C(O)c1ccccc1-n1cc(C(=O)O)c(=O)c2cc(Nc3c(F)cc(F)cc3Cl)c(Cl)cc21", "activity change, negative = cytotoxicity": "13.7% (inactive)"},
      {"smiles": "CCCCCCCCS", "activity change, negative = cytotoxicity": "10.7% (inactive)"},
      {"smiles": "CCCOC(C)=O", "activity change, negative = cytotoxicity": "6.91% (inactive)"},
      {"smiles": "C[C@@H](O)[C@H]1C(=O)N2C(C(=O)O)=C(S[C@@H]3CN[C@H](CNS(N)(=O)=O)C3)[C@H](C)[C@H]12", "activity change, negative = cytotoxicity": "7.8% [at 42.5 µM] (inactive)"}
    ]}
  ]
}
